The record followed here is PubChem BioAssay (EPA / NIEHS).

For orientation: AC50 means the concentration giving half of the maximal activity seen.

Records with an inconclusive call do not appear. The source holds several records for some structures; these can differ, active in one and inactive in another. Activity calls are given as the source filed them. Rule for the calls, unless noted: active = hit-call score of the fitted dose curve at least 0.9, where 1 is the maximum; inactive = score below 0.9.

The nature of assay [1]: BSK_3C_VCAM1: BioMAP Diversity Plus: 3C Assay for Vascular cell adhesion molecule 1 (VCAM1) Biomarker Activity (AID 2282999). The following applies: BioMAP 3C HUVEC, VCAM1 ELISA, cytokine-stimulated; actives raise or lower the signal. The method, boiled down: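 HUVEC primary cells, 24 h compound exposure; VCAM-1 by ELISA; gain/loss of signal fitted bidirectionally vs DMSO baseline.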
For orientation: In an ELISA, binding on a coated surface is turned into a signal by an enzyme label.

The nature of assay [2]: BSK_4H_Eotaxin3: BioMAP Diversity Plus: 4H Assay for Eotaxin 3 Biomarker Activity (AID 2283000).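 For outcome: CCL26 protein level quantified by ELISA in parallel with SRB cytotoxicity check.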 The conditions noted are these: primary human endothelial cells (HUVEC); actives raise or lower the signal. The method, boiled down: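 ELISA quantitation of CCL26 (Eotaxin-3) protein from chemically dosed human vascular endothelial cells at 24 h; increases and decreases both scored relative to DMSO-treated baseline.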

Assay [3] addresses human Peroxisome Proliferator-activated Receptor delta (PPARd), PPARD (gene 5467) (UniProt Q03181). The assay can be described thus: ATG_PPARd_TRANS: Attagene TRANS-FACTORIAL HepG2 Assay for human Peroxisome Proliferator-activated Receptor delta (PPARd) (AID 2283002; active = hit-call score of the fitted dose curve at least 0.9, where 1 is the maximum). The method, boiled down: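 Fluorescence from capillary electrophoresis of labelled RT-PCR reporter fragments gives the signal; DMSO sets baseline. Cells: HepG2 transiently carrying GAL4-UAS reporter units plus chimeric nuclear receptor-Gal4 proteins, exposed to chemicals for 24 h.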

Read-out in assay [4]: Intercellular Adhesion Molecule 1 (ICAM1), ICAM1 (gene 3383)
The assay can be described thus: BSK_3C_ICAM1: BioMAP Diversity Plus: 3C Assay for Intercellular Adhesion Molecule 1 (ICAM1) Biomarker Activity (AID 2283003). The following applies: primary human endothelial cells (HUVEC); actives raise or lower the signal. The method, boiled down: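 ELISA readout of ICAM1 in human umbilical vein endothelial cells in the 3C system, taken 24 h post-dose. Gain or loss of signal versus DMSO was fitted in both directions, with SRB total-protein staining run in parallel.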

A short description of assay [5]: BSK_3C_Proliferation: Cell Proliferation Assessment in the BioMAP Diversity Plus: 3C Assay (AID 2283006).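 For AC50: potency may reflect either rise or fall in cell number versus DMSO.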 The conditions noted are these: primary human endothelial cells (HUVEC). The method, boiled down: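 Proliferation as total protein: sulforhodamine B (0.1%) stain of TCA-fixed subconfluent human umbilical vein endothelial cells, absorbance 560 nm, 48 h after dosing. Activity fitted in both directions against DMSO baseline.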

For assay [6], the target named is Peroxisome proliferator-activated receptor gamma (Homo sapiens) (UniProt P37231). The assay can be described thus: ATG_PPARg_TRANS: Attagene TRANS-FACTORIAL HepG2 Assay for human Peroxisome Proliferator-activated Receptor-gamma (PPARg) (AID 2283007; active = hit-call score of the fitted dose curve at least 0.9, where 1 is the maximum). The method, boiled down: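 Multiplexed reporter transcription units in HepG2, 24 h dosing, reporter transcripts quantified by fluorescent RT-PCR and capillary electrophoresis. Increase over DMSO scored.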

Assay [7] deals with Nuclear receptor subfamily 1 group I member 2 (Homo sapiens) (UniProt O75469). The assay can be described thus: ATG_PXR_TRANS: Attagene TRANS-FACTORIAL HepG2 Assay for human Pregnane X Receptor (PXR) (AID 2283008; active = hit-call score of the fitted dose curve at least 0.9, where 1 is the maximum). The method, boiled down: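 Trans-factorial format: exogenous NR-Gal4 fusion activity, not endogenous factor, in transfected human HepG2 liver cells. After 24 h dosing, RNA isolated, reverse-transcribed, amplified and resolved by capillary electrophoresis; induction scored versus DMSO.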

Assay [8] concerns the target Retinoic acid receptor RXR-alpha (Homo sapiens) (UniProt P19793). The assay can be described thus: ATG_RXRa_TRANS: Attagene TRANS-FACTORIAL HepG2 Assay for human Retinoid X Receptor alpha (RXRa) (AID 2283012; active = hit-call score of the fitted dose curve at least 0.9, where 1 is the maximum). The method, boiled down:
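TRANS format reporting activity of exogenous RXRa-Gal4 chimera in transiently transfected HepG2, 24 h exposure. Reporter transcripts quantified by RT-PCR with capillary electrophoresis, with gain of signal scored relative to DMSO.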

Assay [9] addresses human Retinoid X Receptor beta (RXRb), RXRB (gene 6257) (UniProt P28702). The assay can be described thus: ATG_RXRb_TRANS: Attagene TRANS-FACTORIAL HepG2 Assay for human Retinoid X Receptor beta (RXRb) (AID 2283013; active = hit-call score of the fitted dose curve at least 0.9, where 1 is the maximum). The method, boiled down: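 Readout is reporter transcript induction after 24 h dosing. It is measured by RT-PCR of total RNA followed by fluorescent capillary electrophoresis. HepG2 liver cells carry transfected multiple reporter units driven by an exogenous RXRb-Gal4 fusion; activity is relative to DMSO.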

Read-out in assay [10]: E-selectin (Homo sapiens) (UniProt P16581)
Nature of the assay: BSK_3C_Eselectin: BioMAP Diversity Plus: 3C Assay for Eselectin Biomarker Activity (AID 2283015).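 For outcome: cell surface E-selectin protein quantified by ELISA 24 h after dosing.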 The conditions noted are these: primary human endothelial cells (HUVEC); actives raise or lower the signal. The method, boiled down:
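Endpoint derived by bidirectional fitting against DMSO vehicle; signal is ELISA-detected E-selectin from primary HUVEC at 24 h post-dosing, with parallel SRB staining (0.1% SRB, 560 nm) flagging cytotoxicity.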

Read-out in assay [11]: Monocyte Chemoattractant Protein-1 (MCP1), CCL2 (gene 6347)
The assay can be described thus: BSK_3C_MCP1: BioMAP Diversity Plus: 3C Assay for Monocyte Chemoattractant Protein-1 (MCP1) Biomarker Activity (AID 2283017). The following applies: primary human endothelial cells (HUVEC); actives raise or lower the signal. The method, boiled down: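 Using human vascular primary endothelium, researchers measured MCP-1 by ELISA 24 h after treatment, with DMSO serving as negative control for bidirectional fitting.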

Read-out in assay [12]: Monocyte Chemoattractant Protein-1 (MCP1), CCL2 (gene 6347)
The assay can be described thus: BSK_4H_MCP1: BioMAP Diversity Plus: 4H Assay for Monocyte Chemoattractant Protein-1 (MCP1) Biomarker Activity (AID 2283018). The conditions noted are these: primary human endothelial cells (HUVEC); actives raise or lower the signal. The method, boiled down:
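ELISA of MCP-1 (CCL2) 24 h after chemical dosing of HUVEC in the BioMAP 4H system. Gain or loss versus DMSO fitted; parallel SRB staining (560 nm) tracked overt cytotoxicity.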

The target in assay [13] is human RAR-related Orphan Receptor beta (RORb), RORB (gene 6096) (UniProt Q92753). Nature of the assay: ATG_RORb_TRANS: Attagene TRANS-FACTORIAL HepG2 Assay for human RAR-related Orphan Receptor beta (RORb) (AID 2283010; active = hit-call score of the fitted dose curve at least 0.9, where 1 is the maximum). The method, boiled down:
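Read-out is reporter mRNA induction, quantified by RT-PCR with fluorescent capillary electrophoresis, 24 h post-dose in transiently transfected HepG2 expressing exogenous NR-Gal4 chimera. Activity fitted upward versus DMSO.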

Assay [14] has as its target human RAR-related Orphan Receptor gamma (RORg), RORC (gene 6097) (UniProt P51449). Nature of the assay: ATG_RORg_TRANS: Attagene TRANS-FACTORIAL HepG2 Assay for human RAR-related Orphan Receptor gamma (RORg) (AID 2283011; active = hit-call score of the fitted dose curve at least 0.9, where 1 is the maximum). The method, boiled down: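 Chimeric RORg-Gal4 transactivation in transfected HepG2; 24 h exposure; RT-PCR/capillary electrophoresis readout of reporter mRNA, DMSO baseline.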

Assay [15] addresses human Thyroid Receptor alpha (THRa1), THRA (gene 7067) (UniProt P10827). The assay can be described thus: ATG_THRa1_TRANS: Attagene TRANS-FACTORIAL HepG2 Assay for human Thyroid Receptor alpha (THRa1) (AID 2283014; active = hit-call score of the fitted dose curve at least 0.9, where 1 is the maximum). The method, boiled down:
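Measured here is mRNA from a GAL4-UAS reporter in transfected HepG2 cells carrying a Gal4-fused receptor, 24 h post-dose. DMSO served as negative control and baseline.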

Assay [16] has as its target human Retinoic Acid Receptor beta (RARb), RARB (gene 5915) (UniProt P10826). The assay can be described thus: ATG_RARb_TRANS: Attagene TRANS-FACTORIAL HepG2 Assay for human Retinoic Acid Receptor beta (AID 2283004; active = hit-call score of the fitted dose curve at least 0.9, where 1 is the maximum). The method, boiled down:
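Fluorescent capillary-electrophoresis detection of GAL4-UAS reporter mRNA defines the endpoint, with induction over DMSO-treated wells scored as activity. Transiently transfected human hepatoma HepG2 cells expressing exogenous NR–Gal4 proteins are exposed to test chemicals for 24 h.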

For assay [17], the target named is Retinoic acid receptor alpha (Homo sapiens) (UniProt P10276). The assay can be described thus: ATG_RARa_TRANS: Attagene TRANS-FACTORIAL HepG2 Assay for human Retinoic Acid Receptor alpha (RARa) (AID 2283005; active = hit-call score of the fitted dose curve at least 0.9, where 1 is the maximum). The method, boiled down: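 HepG2 transiently transfected with multiplex GAL4-UAS reporter units including a human RARa–GAL4 chimera; 24 h compound exposure. Reporter mRNA quantified by RT-PCR, 6-FAM labeling and capillary electrophoresis; gain of signal versus DMSO.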

Assay [18] addresses human Retinoic Acid Receptor gamma (RARg), RARG (gene 5916) (UniProt P13631). The assay can be described thus: ATG_RARg_TRANS: Attagene TRANS-FACTORIAL HepG2 Assay for human Retinoic Acid Receptor gamma (RARg) (AID 2283009; active = hit-call score of the fitted dose curve at least 0.9, where 1 is the maximum). The method, boiled down: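 Transactivation of exogenous RARg-Gal4 fusion measured as reporter transcript induction after 24 h in transfected HepG2 cells. RNA reverse-transcribed, amplified, fluorescently labeled and resolved by capillary electrophoresis; increase relative to DMSO.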

Read-out in assay [19]: Interleukin-1 alpha (IL1a), IL1A (gene 3552)
The assay can be described thus: BSK_BE3C_IL1a: BioMAP Diversity Plus: BE3C Assay for Interleukin-1 alpha (IL1a) Biomarker Activity (AID 2283016). The conditions noted are these: primary human bronchial epithelial cells; actives raise or lower the signal. The method, boiled down: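 IL-1a measured by ELISA after 24 h treatment of human primary bronchial epithelial cells, with gain or loss of signal fitted versus DMSO. Parallel cultures stained with SRB gauge overt cytotoxicity.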

human Retinoic Acid Receptor gamma (RARg), RARG (gene 5916), sequence (P13631 whole entry, looked up, the tested form may be a part): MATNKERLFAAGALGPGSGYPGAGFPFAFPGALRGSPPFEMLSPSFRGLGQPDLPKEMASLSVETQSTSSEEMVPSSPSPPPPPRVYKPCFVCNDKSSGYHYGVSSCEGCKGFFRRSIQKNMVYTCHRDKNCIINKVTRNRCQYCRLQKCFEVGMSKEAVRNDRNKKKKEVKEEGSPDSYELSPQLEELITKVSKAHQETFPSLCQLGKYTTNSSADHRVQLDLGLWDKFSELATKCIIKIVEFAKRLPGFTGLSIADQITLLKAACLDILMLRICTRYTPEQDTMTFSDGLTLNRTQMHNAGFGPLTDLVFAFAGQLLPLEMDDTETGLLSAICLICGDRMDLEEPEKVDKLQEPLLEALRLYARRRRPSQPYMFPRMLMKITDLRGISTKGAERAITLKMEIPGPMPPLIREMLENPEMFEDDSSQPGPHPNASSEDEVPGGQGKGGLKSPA
human Retinoid X Receptor beta (RXRb), RXRB (gene 6257), sequence (P28702 whole entry, looked up, the tested form may be a part): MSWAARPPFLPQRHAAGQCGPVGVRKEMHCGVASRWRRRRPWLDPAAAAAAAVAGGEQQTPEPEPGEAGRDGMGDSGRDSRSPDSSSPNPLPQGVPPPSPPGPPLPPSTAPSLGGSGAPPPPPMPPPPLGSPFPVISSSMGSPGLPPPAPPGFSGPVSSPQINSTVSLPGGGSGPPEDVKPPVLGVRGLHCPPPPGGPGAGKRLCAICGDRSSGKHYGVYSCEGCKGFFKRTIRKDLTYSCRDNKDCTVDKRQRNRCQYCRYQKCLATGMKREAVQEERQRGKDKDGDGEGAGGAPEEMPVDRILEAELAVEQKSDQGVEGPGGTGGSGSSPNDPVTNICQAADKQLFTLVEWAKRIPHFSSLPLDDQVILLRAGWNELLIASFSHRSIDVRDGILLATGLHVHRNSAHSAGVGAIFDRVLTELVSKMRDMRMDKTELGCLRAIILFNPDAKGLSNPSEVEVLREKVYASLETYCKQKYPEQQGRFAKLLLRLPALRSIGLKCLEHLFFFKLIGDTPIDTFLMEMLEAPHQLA
human Thyroid Receptor alpha (THRa1), THRA (gene 7067), sequence (P10827 whole entry, looked up, the tested form may be a part): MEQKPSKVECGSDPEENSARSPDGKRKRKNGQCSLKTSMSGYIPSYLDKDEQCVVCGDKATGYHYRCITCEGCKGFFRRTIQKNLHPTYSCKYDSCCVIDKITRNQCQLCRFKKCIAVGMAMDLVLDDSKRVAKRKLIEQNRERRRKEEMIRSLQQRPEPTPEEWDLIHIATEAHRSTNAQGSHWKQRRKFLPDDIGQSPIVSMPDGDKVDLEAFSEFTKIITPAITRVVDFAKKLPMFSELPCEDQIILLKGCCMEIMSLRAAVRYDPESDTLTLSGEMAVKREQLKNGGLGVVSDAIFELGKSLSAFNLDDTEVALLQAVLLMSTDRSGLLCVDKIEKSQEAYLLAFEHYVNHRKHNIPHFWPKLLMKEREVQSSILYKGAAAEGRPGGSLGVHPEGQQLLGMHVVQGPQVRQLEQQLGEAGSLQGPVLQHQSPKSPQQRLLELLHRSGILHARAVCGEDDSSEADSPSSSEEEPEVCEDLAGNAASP
Nuclear receptor subfamily 1 group I member 2 (Homo sapiens), sequence (O75469 whole entry, looked up, the tested form may be a part): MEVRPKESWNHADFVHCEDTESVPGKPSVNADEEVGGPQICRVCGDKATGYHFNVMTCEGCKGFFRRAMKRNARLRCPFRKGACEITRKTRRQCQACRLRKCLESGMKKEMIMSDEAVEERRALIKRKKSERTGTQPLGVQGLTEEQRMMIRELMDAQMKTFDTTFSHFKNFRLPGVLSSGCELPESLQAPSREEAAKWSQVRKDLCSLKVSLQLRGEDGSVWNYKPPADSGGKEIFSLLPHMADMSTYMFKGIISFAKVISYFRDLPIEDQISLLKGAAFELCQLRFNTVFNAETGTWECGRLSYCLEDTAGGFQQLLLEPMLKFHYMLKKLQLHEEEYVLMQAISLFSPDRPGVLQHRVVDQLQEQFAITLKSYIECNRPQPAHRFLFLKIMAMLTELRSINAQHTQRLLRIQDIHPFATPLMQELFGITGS
human RAR-related Orphan Receptor gamma (RORg), RORC (gene 6097), sequence (P51449 whole entry, looked up, the tested form may be a part): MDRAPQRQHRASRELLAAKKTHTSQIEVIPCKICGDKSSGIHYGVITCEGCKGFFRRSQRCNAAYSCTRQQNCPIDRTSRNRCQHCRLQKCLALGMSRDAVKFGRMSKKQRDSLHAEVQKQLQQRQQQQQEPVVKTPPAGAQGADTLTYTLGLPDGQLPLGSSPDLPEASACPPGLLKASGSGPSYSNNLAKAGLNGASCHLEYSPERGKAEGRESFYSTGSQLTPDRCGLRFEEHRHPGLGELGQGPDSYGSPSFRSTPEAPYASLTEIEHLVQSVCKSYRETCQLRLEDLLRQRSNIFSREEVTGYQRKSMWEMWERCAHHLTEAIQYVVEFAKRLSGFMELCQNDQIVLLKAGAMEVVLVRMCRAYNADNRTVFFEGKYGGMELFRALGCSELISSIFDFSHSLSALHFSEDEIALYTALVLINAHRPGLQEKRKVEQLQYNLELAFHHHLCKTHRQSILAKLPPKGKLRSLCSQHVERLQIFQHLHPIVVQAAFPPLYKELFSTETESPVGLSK
Peroxisome proliferator-activated receptor gamma (Homo sapiens), sequence (P37231 whole entry, looked up): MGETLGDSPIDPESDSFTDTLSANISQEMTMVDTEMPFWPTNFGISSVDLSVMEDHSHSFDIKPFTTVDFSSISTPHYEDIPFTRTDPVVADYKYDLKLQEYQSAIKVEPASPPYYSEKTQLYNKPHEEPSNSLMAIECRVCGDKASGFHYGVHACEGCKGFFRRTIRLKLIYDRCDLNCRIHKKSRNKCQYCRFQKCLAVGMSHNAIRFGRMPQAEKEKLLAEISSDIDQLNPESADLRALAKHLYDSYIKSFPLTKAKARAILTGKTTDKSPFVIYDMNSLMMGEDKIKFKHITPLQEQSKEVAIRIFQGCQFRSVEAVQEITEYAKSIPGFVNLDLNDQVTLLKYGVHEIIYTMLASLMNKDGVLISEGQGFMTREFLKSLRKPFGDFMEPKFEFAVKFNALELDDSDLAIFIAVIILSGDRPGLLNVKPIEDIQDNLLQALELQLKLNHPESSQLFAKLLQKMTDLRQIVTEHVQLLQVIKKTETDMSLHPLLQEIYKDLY
human Peroxisome Proliferator-activated Receptor delta (PPARd), PPARD (gene 5467), sequence (Q03181 whole entry, looked up, the tested form may be a part): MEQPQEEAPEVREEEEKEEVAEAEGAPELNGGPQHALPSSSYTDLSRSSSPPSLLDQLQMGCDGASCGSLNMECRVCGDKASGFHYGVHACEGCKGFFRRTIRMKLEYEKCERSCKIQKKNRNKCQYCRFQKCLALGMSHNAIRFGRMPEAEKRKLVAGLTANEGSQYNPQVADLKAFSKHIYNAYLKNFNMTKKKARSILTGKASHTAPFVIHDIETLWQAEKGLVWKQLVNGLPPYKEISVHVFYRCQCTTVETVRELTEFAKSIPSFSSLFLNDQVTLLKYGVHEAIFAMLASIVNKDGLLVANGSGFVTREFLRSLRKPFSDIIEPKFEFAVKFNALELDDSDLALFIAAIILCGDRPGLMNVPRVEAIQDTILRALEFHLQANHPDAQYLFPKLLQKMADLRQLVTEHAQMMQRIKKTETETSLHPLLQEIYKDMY
human RAR-related Orphan Receptor beta (RORb), RORB (gene 6096), sequence (Q92753 whole entry, looked up, the tested form may be a part): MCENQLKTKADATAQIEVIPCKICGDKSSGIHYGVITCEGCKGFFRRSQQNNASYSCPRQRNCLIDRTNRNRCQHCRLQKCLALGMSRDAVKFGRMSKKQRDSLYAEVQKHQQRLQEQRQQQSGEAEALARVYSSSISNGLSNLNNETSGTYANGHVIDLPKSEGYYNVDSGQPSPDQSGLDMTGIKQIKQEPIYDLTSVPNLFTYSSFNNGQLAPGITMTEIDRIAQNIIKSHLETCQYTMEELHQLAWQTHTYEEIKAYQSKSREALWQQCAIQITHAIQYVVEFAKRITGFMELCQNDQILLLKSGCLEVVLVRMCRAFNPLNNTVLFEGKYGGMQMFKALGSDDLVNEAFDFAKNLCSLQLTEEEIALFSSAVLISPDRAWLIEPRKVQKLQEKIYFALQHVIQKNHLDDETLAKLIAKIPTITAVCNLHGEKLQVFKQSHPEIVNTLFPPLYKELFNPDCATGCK
human Retinoic Acid Receptor beta (RARb), RARB (gene 5915), sequence (P10826 whole entry, looked up, the tested form may be a part): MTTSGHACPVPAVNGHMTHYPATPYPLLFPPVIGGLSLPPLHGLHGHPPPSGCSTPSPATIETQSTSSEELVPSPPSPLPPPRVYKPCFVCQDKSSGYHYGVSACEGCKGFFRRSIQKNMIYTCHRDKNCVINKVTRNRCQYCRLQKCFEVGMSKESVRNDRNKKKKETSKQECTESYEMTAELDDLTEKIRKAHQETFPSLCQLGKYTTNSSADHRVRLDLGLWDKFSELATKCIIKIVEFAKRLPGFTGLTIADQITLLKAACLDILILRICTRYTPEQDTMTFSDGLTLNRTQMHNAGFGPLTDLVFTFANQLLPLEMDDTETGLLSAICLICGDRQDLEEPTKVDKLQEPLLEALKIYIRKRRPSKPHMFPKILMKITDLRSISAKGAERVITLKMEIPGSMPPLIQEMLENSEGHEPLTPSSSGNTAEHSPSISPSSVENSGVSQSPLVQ
Retinoic acid receptor RXR-alpha (Homo sapiens), sequence (P19793 whole entry, looked up, the tested form may be a part): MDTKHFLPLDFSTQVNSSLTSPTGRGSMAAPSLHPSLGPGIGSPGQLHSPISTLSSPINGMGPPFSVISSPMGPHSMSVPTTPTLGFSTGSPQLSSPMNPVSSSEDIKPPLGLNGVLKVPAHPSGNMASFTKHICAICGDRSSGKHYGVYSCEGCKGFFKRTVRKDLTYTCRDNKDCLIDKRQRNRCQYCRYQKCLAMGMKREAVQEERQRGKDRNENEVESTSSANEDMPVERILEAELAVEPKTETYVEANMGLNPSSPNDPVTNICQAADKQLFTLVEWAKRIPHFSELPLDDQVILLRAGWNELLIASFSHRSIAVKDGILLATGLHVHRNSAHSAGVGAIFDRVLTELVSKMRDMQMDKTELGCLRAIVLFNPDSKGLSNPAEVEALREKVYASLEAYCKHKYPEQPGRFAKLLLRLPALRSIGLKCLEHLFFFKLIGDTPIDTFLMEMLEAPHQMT

Take `CCCCC(CC)CN1C(=O)C2C3C=CC(C3)C2C1=O` (stereo not drawn): the outcome in [1], in assay [2], in assay [3], in [4], in assay [8] and in assay [9] was inactive. Besides, the outcome in assay [10] and in [11] was inactive. In addition, the AC50 in assay [5] was 31.2 µM (active); in [6], 50 µM (active); in [7], 14.6 µM (active); in assay [12] it was 19.2 µM (active).
Turning to `CCCN(CCC)C(=O)SCC`, the result in assay [1], in assay [2], in assay [4], in assay [5], in assay [6] and in assay [7] was inactive. In addition, the compound was classed as inactive in assay [13], in assay [14], in assay [8], in [9], in assay [15] and in [10]. The result in assay [11] and in assay [12] was inactive.
Consider `CCCCOC(=O)[C@@H](C)Oc1ccc(Oc2ccc(C(F)(F)F)cn2)cc1`, for which the outcome in [1], in assay [2], in [4], in assay [16], in [17] and in assay [5] was inactive. Also, the result in assay [6], in [7], in assay [18], in assay [13], in assay [8] and in assay [9] was inactive. Also, the compound was classed as inactive in assay [15], in assay [10], in assay [19], in assay [11] and in assay [12].
As for `Oc1ccc(C(c2ccc(O)cc2)C(Cl)(Cl)Cl)cc1`, the AC50 is 30.3 µM (active) in assay [1]; 31.4 µM (active) in assay [2]; 27.6 µM (active) in assay [4]; 19.8 µM (active) in assay [5]; 27.3 µM (active) in assay [10]; 29.1 µM (active) in [11]. Moreover, the AC50 in assay [12] was 14.6 µM (active). The compound was called inactive in assay [6], in assay [7], in [13], in [14], in [9] and in assay [15].
For the compound `O=C(O)c1ccccc1`, the outcome in [1], in assay [2], in assay [4], in assay [5], in assay [6] and in assay [13] was inactive. In addition, the result in [14], in assay [8], in [9], in assay [10], in [19] and in [11] was inactive. Further, in assay [12], the result was inactive.
With `CCC(O)=C1C(=O)CC(C(=O)O)CC1=O` (stereo not drawn), the outcome in assay [1], in assay [2], in [4], in assay [16], in assay [17] and in [5] was inactive. The result in assay [18], in assay [13], in assay [14], in assay [8], in assay [9] and in [15] was inactive. In addition, the outcome in assay [10], in [11] and in [12] was inactive. For the same compound, the AC50 in [6] is 22.3 µM (active).
Regarding `COC(=O)c1ccccc1C(=O)O`, the result in [1], in [2], in [4], in assay [5], in [6] and in assay [7] was inactive. Besides, the result in assay [18], in assay [15], in assay [10], in assay [11] and in assay [12] was inactive.
For the compound `CCCOC(=O)NCCCN(C)C`, the outcome in assay [1], in [2], in [4], in assay [16], in [17] and in [5] was inactive. Further, the outcome in assay [6], in [8], in assay [9], in assay [10], in assay [11] and in [12] was inactive.
As for `C#C[C@]1(O)CC[C@H]2[C@@H]3CCC4=CC(=O)CC[C@@H]4[C@H]3CC[C@@]21CC`, the result in assay [1], in assay [2], in assay [3], in assay [4], in [6] and in [7] was inactive. The result in assay [8], in assay [9], in assay [15], in assay [10], in [19] and in [11] was inactive. Also, in assay [12], the outcome was inactive. In addition, the AC50 in [5] is 16 µM (active); in [7] it was 9.53 µM (active).
